Experiments:
Experiment in all cases: PBM binding z-score (relative to random genomic background probes); higher = stronger binding; sequences stand for … in GC…GCGATTGACAGCGTAGAATGAAGG
[1] = tested on: PPARg:RXRa DBDmut IVT, anti-RXR (DBD mutation: RXRa K156A/R161A, NR concentration 270 nM, RXRa partner concentration 90 nM)
Summary of the method: (§1)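 Ligand-free nuclear receptor dimers were applied to custom Agilent 4×180K protein-binding microarrays whose double-stranded probes carried direct-repeat seeds, single-nucleotide variants, half-site ablations and random human genomic background sequences in 34-nt variable regions. Incubation lasted 1 h. Binding z-scores were computed against the random background probes from regression-normalized fluorescence.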

[2] = tested on: PPARg:RXRa IVT, anti-PPARg (NR concentration 270 nM, RXRa partner concentration 90 nM)
Summary of the method: as §1

[3] = tested on: PPARg DBDmut:RXRa IVT, anti-PPARg (DBD mutation: PPARg1 K132A/R137A, NR concentration 270 nM, RXRa partner concentration 90 nM)
Summary of the method: as §1

[4] = tested on: PPARg DBDmut IVT, anti-PPARg (DBD mutation: PPARg1 K132A/R137A, NR concentration 270 nM)
Summary of the method: as §1

[5] = tested on: PPARg homodimer (NR concentration 180 nM)
Summary of the method: as §1

[6] = tested on: PXR:RXRa (NR concentration 270 nM, RXRa partner concentration 90 nM)
Summary of the method: as §1

[7] = tested on: PXR homodimer (NR concentration 270 nM)
Summary of the method: as §1

[8] = tested on: RARa:RXR (NR concentration 270 nM, RXRa partner concentration 90 nM)
Summary of the method: as §1

[9] = tested on: RARa homodimer (NR concentration 270 nM)
Summary of the method: as §1

[10] = tested on: RARb:RXRa (NR concentration 270 nM, RXRa partner concentration 90 nM)
Summary of the method: as §1

[11] = tested on: RARb homodimer (NR concentration 270 nM)
Summary of the method: as §1

[12] = tested on: RARg:RXRa (NR concentration 270 nM, RXRa partner concentration 90 nM)
Summary of the method: as §1

[13] = tested on: RARg homodimer (NR concentration 270 nM)
Summary of the method: as §1

[14] = tested on: RXRa DBDmut IVT, anti-RXR (DBD mutation: RXRa K156A/R161A, NR concentration 90 nM)
Summary of the method: as §1

[15] = tested on: RXRa homodimer (NR concentration 180 nM)
Summary of the method: as §1

[16] = tested on: THRa:RXRa (NR concentration 90 nM, RXRa partner concentration 90 nM)
Summary of the method: as §1

[17] = tested on: THRa homodimer (NR concentration 90 nM)
Summary of the method: as §1

[18] = tested on: VDR homodimer (NR concentration 270 nM)
Summary of the method: as §1

Row | Sequence | PBM binding z-score [1] | PBM binding z-score [2] | PBM binding z-score [3] | PBM binding z-score [4] | PBM binding z-score [5] | PBM binding z-score [6] | PBM binding z-score [7] | PBM binding z-score [8] | PBM binding z-score [9] | PBM binding z-score [10] | PBM binding z-score [11] | PBM binding z-score [12] | PBM binding z-score [13] | PBM binding z-score [14] | PBM binding z-score [15] | PBM binding z-score [16] | PBM binding z-score [17] | PBM binding z-score [18]
1 | ATCTCTAGGTAAAGATAGGTCAGTGAATGCAAAT | 2.37 | 2.45 | 1.34 | 1.35 | 1.17 | 1.05 | 0.597 | 1.52 | 1.54 | 1.81 | 2.4 | 1.84 | 1.85 | 0.189 | 1.2 | 2.02 | 0.451 | 0.412
2 | CATACAGGGTCAGCTGGGCCAGAGTAGGGACGGC | 1.23 | 2.66 | 0.246 | 0.292 | 1.52 | 2.22 | -0.145 | 2.81 | 0.258 | 4.08 | 3.31 | 4.6 | 4.97 | 1.48 | 4.64 | 3.12 | 0.678 | 1.18
3 | AGAATGAGGTTATTAAGACCAGGGAATTGCGGTC | 2.67 | 2.43 | 1.16 | 0.232 | 0.709 | 1.02 | -0.304 | 1.49 | -0.0801 | 1.38 | 0.935 | 1.24 | 0.733 | 1.64 | 1.91 | 2.17 | 0.47 | 0.915
4 | CCTTACGGGTCACTCCTGGTTATAGCATCGGAGT | 2.58 | 3.35 | 0.273 | -0.731 | 1.77 | 2.67 | 0.0261 | 3.18 | 0.288 | 3.55 | 2.89 | 4.05 | 4 | 1.26 | 3.9 | 2.86 | -0.0278 | 1.19
5 | TCTGCTAGGTCAACGATGGTCAACTAATCTGCTA | 4.51 | 4.3 | 0.357 | 0.326 | 1.75 | 2.4 | -0.851 | 2.39 | -0.654 | 4.12 | 3.58 | 4.12 | 5.25 | 1.32 | 2.75 | 3.24 | 1.05 | 0.125
6 | ACTCGGAGGACAAAGTTCAGAGCTACGCCAGTGA | 0.00289 | 1.33 | -0.512 | -0.633 | 1.27 | 1.98 | 1.2 | 1.47 | 0.278 | 2.97 | 2.84 | 3.2 | 2.63 | 2.1 | 1.63 | 1.71 | -0.296 | 2.54
7 | TAGCCTAGGTCATGGGCCATTATACCACGCGAAC | 1.69 | 3.57 | 0.221 | -0.316 | 1.41 | 1.81 | -0.0788 | 2.65 | -0.113 | 3.98 | 3.25 | 4.27 | 4.52 | 0.45 | 3.75 | 3.17 | 1.37 | 0.862
8 | ATACCAAGGTGATCGTGAGGTAGTTGATACTAAC | 0.454 | 0.993 | 1.09 | 0.92 | -0.0605 | -0.117 | 0.172 | -0.156 | 0.171 | 0.566 | 0.262 | 0.422 | 0.424 | -0.401 | 0.329 | 1.5 | 0.542 | 0.0713
9 | ATCTCTAGGTAAAAGATCAGTGAATCCCGAGGAT | 2.47 | 2.26 | 1.02 | 0.762 | 0.847 | -0.177 | -0.245 | 0.0916 | 0.407 | -0.0842 | -0.353 | 0.381 | 0.48 | -0.342 | 0.281 | 0.298 | 0.125 | -0.0729
10 | TAGCCTAGGTCATGAGCCAGTATACCACGCGAAC | 1.81 | 3.11 | -0.211 | 0.0511 | 1.45 | 1.61 | -0.537 | 2.64 | 0.534 | 3.58 | 2.5 | 4.1 | 3.99 | 0.516 | 3.37 | 2.97 | 1.01 | 0.409
11 | TCATATAGGTAAAAGGTAAAAGTCGGTGTGGTAA | 5.05 | 4.32 | 0.348 | 1.01 | 1.81 | 1.39 | 0.507 | 1.78 | 2.04 | 0.854 | 0.553 | 0.857 | 0.169 | 1.88 | 1.94 | 0.886 | 0.222 | 0.494
12 | TCTTGTTGATCAATAGAGGTTAAGAAAGTGCGCT | 1.5 | 0.913 | 0.422 | 1.13 | 0.192 | 2.89 | 0.147 | 1.71 | 0.519 | 1.05 | 1.09 | 0.58 | 0.28 | 0.766 | 1.48 | 1.58 | -0.22 | 0.411
13 | AGAATGAGGTTATTGAGATCAGGGAATTGCGGTC | 3.5 | 2.93 | 0.606 | 0.563 | 0.709 | 1.57 | 0.864 | 1.84 | 0.342 | 1.63 | 1.07 | 1.43 | 0.831 | 2.21 | 2.16 | 2.45 | 1.01 | 1.28
14 | TGAATGAGGTTAAAGATCAGCGAACGTGGCGTCG | 2.09 | 3.38 | 1.34 | 0.131 | 0.5 | 1.89 | -0.0611 | 2.82 | -0.162 | 1.88 | 0.498 | 2.34 | 1.26 | 1.56 | 3.59 | 2.39 | 0.17 | 0.749
15 | ATCTCTAGGTACCAAGTTCAGTGAAAGAGAGGAC | 0.464 | 0.878 | 1.07 | 0.989 | 0.548 | 1.42 | 1.37 | 0.711 | 0.57 | 1.28 | 1.51 | 0.686 | 0.865 | 1.27 | 0.546 | 0.926 | 0.692 | 2.26
